Assay outcomes: PubChem, National Center for Advancing Translational Sciences (NCATS)
Only some compounds are listed: those with a hit (about 3.1% of all), similar ones and a draw of the others.
uPA generation: inhibitors of cell surface uPA generation; Potency, µM (highest dose often 38.3 µM), without a hit: top-dose activity change, negative = inhibition, most hits filed as inhibitors; cell surface uPA generation assay, qHTS; AID 540303; hit rate 0.31% among 330,000; active = well fitted inhibition curve with a large enough effect; inconclusive = small, poorly fitted or top-dose-only effect; inactive = no such curve, though single readings can be large or run the other way; tested in mouse RAW 264.7 cells; note: potency is the fitted concentration of half-maximal effect; % is set by controls: 0 for no effect and ±100 for the full control effect; nearly all actives have a fitted effect of over 55% in size
RGS4 inhibitor: blocks human RGS4-accelerated GTP hydrolysis; Transcreener GDP fluorescence polarization, RGS4-accelerated GTP hydrolysis; Potency, µM (doses to about 114 µM), inactives show at the highest dose activity change, negative = inhibition, usual class: inhibitors; hit rate 0.039% among 390,000; P49798; active = well fitted inhibition curve with a large enough effect; inconclusive = small, poorly fitted or top-dose-only effect; inactive = no such curve, though single readings can be large or run the other way; note: potency is the fitted concentration of half-maximal effect; % is set by controls: 0 for no effect and ±100 for the full control effect; nearly all actives have a fitted effect of over 75% in size
Target sequence (P49798 whole entry, looked up): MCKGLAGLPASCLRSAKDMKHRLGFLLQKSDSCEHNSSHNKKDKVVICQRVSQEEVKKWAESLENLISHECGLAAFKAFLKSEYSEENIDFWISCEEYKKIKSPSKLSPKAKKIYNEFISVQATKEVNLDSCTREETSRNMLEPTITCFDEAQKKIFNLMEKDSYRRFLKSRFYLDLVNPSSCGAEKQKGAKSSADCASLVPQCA
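MLSMR compounds (23 nl, pin-transferred) preincubated 10 min at room temperature with a 500nM (2x) first reagent, then RGS4 at 900nM (2x) plus Transcreener GDP mix added; fluorescence polarization (620/688 nm) read before and after 90 min at 30 °C.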
DRD3 agonist: activates the human D3 dopamine receptor | P35462 | D3R DiscoveRx beta-arrestin cells, luminescence, 90 min | max activation, % | hit rate 0.58% among 410,000; in the data active = max activation above about 30%; note: 0% is about no effect
Target sequence (P35462 whole entry, looked up): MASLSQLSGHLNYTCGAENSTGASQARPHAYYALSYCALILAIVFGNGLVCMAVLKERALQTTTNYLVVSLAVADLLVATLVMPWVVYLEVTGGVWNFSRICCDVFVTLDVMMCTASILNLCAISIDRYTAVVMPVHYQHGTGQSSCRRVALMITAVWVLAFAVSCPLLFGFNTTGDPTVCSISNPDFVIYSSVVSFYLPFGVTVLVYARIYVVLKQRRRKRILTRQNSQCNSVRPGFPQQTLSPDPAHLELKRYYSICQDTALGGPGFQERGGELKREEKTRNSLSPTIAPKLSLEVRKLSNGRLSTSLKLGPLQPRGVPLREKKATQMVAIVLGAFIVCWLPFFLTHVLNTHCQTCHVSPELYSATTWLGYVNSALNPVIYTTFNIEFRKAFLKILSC
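Agonist mode: compounds and dopamine controls were applied to plated cells for 90 min at 37 degrees C after an overnight attachment at 1500 cells/well. Luminescent read-out followed 30 - 60 minutes at room temperature with DiscoveRx detection reagent.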
DRD3 antagonist: blocks the human D3 dopamine receptor; D3R cells, DiscoveRx beta-arrestin luminescence, antagonist mode; stronger effect = lower value; max response, negative = inhibition, %; hit rate 2.5% among 360,000; AID 652054; in the data active = max response below about -50%; inconclusive = no clear call, values can overlap the other calls; note: % is set by controls: 0 for no effect and ±100 for the full control effect
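Cells plated overnight at 1500 cells/well, then exposed to library compounds with dopamine controls for 90 minutes at 37 degrees C. DiscoveRx reagent added for 30–60 minutes at room temperature; luminescence read, quantitative HTS format.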
* marks the source's active call; other numbers are inactive results; ? = inconclusive; / = not tested or not shown; ! = a repeat was not active; [ ] = dose if it differs, or a comment.

SMILES	uPA generation	RGS4 inhibitor	DRD3 agonist	DRD3 antagonist
CCN(CC)C(=O)Cn1cc(S(=O)(=O)CC(=O)Nc2cc(C)on2)c2ccccc21	2%	-13%	-6	-51*
C[C@@H](Nc1nc(Cl)nc2nc[nH]c12)c1ccccc1	/	9%	/	/
COc1ccc(CNC(=O)c2cnc3sc(N4CCCCCC4)nn3c2=O)cc1	/	-11%	17	/
COc1ccccc1/C=C/CN1CCCC(CO)(Cc2cccc(Cl)c2)C1 (configuration not stated)	6%	-7%	-14	-59*
Cc1ccc(-c2nnc(Nc3ccc(F)cc3)c3ccccc23)cc1S(=O)(=O)NC(C)C	/	-1%	3	/
Cc1ccccc1NC(=O)c1ccc(Nc2c([N+](=O)[O-])cc([N+](=O)[O-])c3ccccc23)cc1	-6%	-22%	-10	-71*
C=CCc1ccccc1OCC(O)CNC(C)C (configuration not stated)	-14%	-3%[56.9 µM]	-58	-60*
CCOc1ccccc1OCCOc1ccccc1CC	12%	13%	4	-3
N[C@H](Cc1c[nH]c2ccccc12)C(=O)O	/	21µM*	-10	/
CC(=O)N1CCc2cc(C(=O)CN3CCN(c4cccc(Cl)c4)CC3)ccc21	-13%	-15%	-8	-50*
Cc1ccccc1-c1nnc(CN2CCN(c3ccccn3)CC2)o1	/	20%	50*	/
Cc1nc([N+](=O)[O-])c(Br)n1CC(=O)c1ccc(Cl)cc1	-14%	-8%	-2	-29
Cc1nc(SCCCSc2n[nH]c(C)n2)n[nH]1	-2%	5%	-9	-69*
CCn1cc(SCC(=O)Nc2cc(C)on2)c2ccccc21	-18%	-13%	1	-89*
CN1CCN(CCCNC(=O)c2cnn(-c3ccccc3)c2-n2cccc2)CC1	/	-35%	-16	/
CCCCS/C(N)=N/N=C/c1ccccc1O	1%	-24%	-3	-50*
c1ccc2c(c1)OCC(CN1CCCCC1)O2 (configuration not stated)	/	/	-11	/
Cc1ccc2cc3c(nc2c1)N(Cc1ccco1)CC3	-7%	?	1	-56*
CCN(CC)c1ccc(N=Nc2nn(C)c(C)c2[N+](=O)[O-])cc1	-10%	-18%	-14	-59*
CCN(CC)CCCNc1oc(-c2ccccc2[N+](=O)[O-])nc1C#N	13%	3%	6	-56*
O=C(CSc1nnc2ccc3ccccc3n12)c1ccc(F)cc1	/	?	3	/
COC(=O)c1ccc(OCCCCN2CC(C)OC(C)C2)cc1 (configuration not stated)	3%	-28%	-15	-75*
O=C(NC1CC(=O)N(c2ccccc2)C1)c1ccc(S(=O)(=O)N2CCCC2)cc1 (configuration not stated)	/	-28%	-7	/
CCc1ccc(NC(=O)CSc2nc3c(c(=O)[nH]2)CN(Cc2ccc(C)cc2)CC3)cc1	/	-20%	-27	/
O=C(CCC(=O)CCN1CCCCC1)CCN1CCCCC1	3%	30%	-1	-67*
SMILES	uPA generation	RGS4 inhibitor	DRD3 agonist	DRD3 antagonist
CO/N=C(/C(=O)N[C@@H]1C(=O)N2C(C(=O)[O-])=C(C[n+]3ccn4ncccc43)CS[C@H]12)c1nsc(N)n1	/	/	-8	/
CCCS(=O)(=O)c1c(S(=O)(=O)CCC)c2c(C)cccn2c1C(N)=O	3%	33%	-8	3
Oc1ccccc1N=Nc1nc(-c2ccccc2)c(-c2ccccc2)[nH]1	12%	3%	-37	-72*
Cc1ccc(C)c(C(=O)CSc2nc(-c3ccccc3)nc3c2CCCC3)c1	/	-9%	4	/
CCOc1ccc2ccccc2c1C(=O)N[C@@H]1C(=O)N2[C@@H]1SC(C)(C)[C@@H]2C(=O)O	4%	10%	49*!	105
CCCSc1nn2c(=O)c3ccccc3nc2s1	-7%	-3%	-3	-51*
Cc1ccc(NC(=O)c2cc3c(=O)[nH]c4ccccc4c3n2C)cc1F	/	11%	-7	/
O=C(NCCCN1CCOCC1)NC1CCCCC1	-11%	15%	2	-23
CC1=Nc2ccccc2/C1=C/c1sc(=N)n(-c2nccs2)c1O	-17%	-22%	-9	-96*
CCOC(=O)c1c(NC(=O)/C=C/C(=O)O)sc(C)c1-c1ccc(Cl)cc1	8.9µM*	-19%	-10	-11
O=C(c1ccc(Cl)cc1)C(CN1CCCCC1)c1ccccc1 (configuration not stated)	-3%	?	-26	-73*
NS(=O)(=O)c1ccc(NC(=S)NC(=O)c2ccc(-c3ccccc3)cc2)cc1	-7%	-25%	38*	-14
CC(=O)Nc1cc(-c2ccc(F)cc2)cn2c(-c3ccc(S(C)(=O)=O)cc3)cnc12	/	/	2	13
CCCN1CCN(CCCNC(=O)c2ccc3c(c2)sc2nc(-c4ccc(OC)cc4)cn23)CC1	/	-8%	-10	/
COc1ccccc1C(=O)Nc1ccnn1C1CCN(Cc2cc(C)c(C)cc2C)CC1	?	-10%	-52	0
Cc1noc(C)c1COc1ccc(C(=O)NNC(=O)c2ccccc2F)cc1	2.8µM*	8%	-8	-9
CCNC(=S)NNC(=O)c1cccn(Cc2ccc(Cl)cc2Cl)c1=O	-4%	-25%	-5	-59*
CN(C)CCCn1c(N)c(S(=O)(=O)c2ccccc2)c2nc3ccccc3nc21	0%	-6%	-4	?
CCSc1nnc2n(-c3cccc(C)c3)c(=O)c3c4c(sc3n12)CCCC4	/	-6%	37*	/
CCOC(=O)c1sc(NC(=O)C(C)(C)C)cc1C	11µM*	-20%	8	-6
COC(=O)c1[nH]c2ccccc2c1NC(=O)CN1CCN(C(=O)c2ccco2)CC1	3%	-9%	31*	-52*
COC(=O)c1ccc(NC(=O)CC2C(=O)N(c3cccc(C)c3)C(=O)N2Cc2ccco2)cc1 (configuration not stated)	/	6%	14	/
CCN(CC)CCOc1ccc(/C(=C(\Cl)c2ccccc2)c2ccccc2)cc1	13%	4%	/	-65*
CC1CCN(C2CCN(S(=O)(=O)c3ccc(F)cc3)CC2)CC1	1%	7%	-5	-17
COc1cccc(-c2sc3ccc(OC)cc3c2C#CCCO)c1	9%	6%	1	10
C[C@]12C=CC(=O)N[C@@H]1CC[C@@H]1[C@@H]2CC[C@]2(C)[C@@H](C(=O)Nc3cc(C(F)(F)F)ccc3C(F)(F)F)CC[C@@H]12	/	/	-17	/
O=C(CN1CCN(c2ccccc2O)CC1)Nc1ccc2c(c1)CCC2	6%	16%	-12	-72*
Cc1ccccc1NC(=O)CCN1CCCC1	5%	13%	-7	-9
COc1ccc(CCNC(=O)C2CC(c3cc(C(F)(F)F)cc(C(F)(F)F)c3)=NO2)cc1 (configuration not stated)	14%	-10%	33*	5
